Structures can show the parent of a compound that is named as a salt.
How the values were obtained:
Settings in all cases: 10 µM; exposure time 6 h
[1] = tested on: Danio rerio larvae (5 dpf); experiment: difference in excitability vs DMSO (percentage points); higher = more excitable than DMSO
Method in brief: (§1)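 Wild-type zebrafish larvae at 5 dpf were kept in 96-well plates and exposed for 6 h to 100 µL egg water holding library compound at a final concentration of 10 µM. From 3 h into exposure, the plates were held at 28.5 ℃ and photographed every 6 s through a 3-h programme of moving lines and 100 ms, 400Hz tones. Each behaviour was scored by Z-LaP Tracker, a DeepLabCut model, and averaged over 48 larvae per compound. Every value gives the compound mean minus the vehicle control mean, in percentage points.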

[2] = tested on: Danio rerio larvae (5 dpf); experiment: difference in startle response vs DMSO (percentage points); higher = stronger startle than DMSO
Method in brief: as §1

[3] = tested on: Danio rerio larvae (5 dpf); experiment: difference in activity during first hour vs DMSO (percentage points); higher = more activity than DMSO
Method in brief: as §1

[4] = tested on: Danio rerio larvae (5 dpf); experiment: difference in habituation to acoustic stimuli vs DMSO (percentage points); higher = more habituation than DMSO
Method in brief: as §1

[5] = tested on: Danio rerio larvae (5 dpf); experiment: difference in combined optomotor response to red, green and blue moving lines vs DMSO (percentage points); higher = stronger optomotor response than DMSO
Method in brief: as §1

Row | Structure (SMILES) | difference in excitability [1] | difference in startle response [2] | difference in activity during first hour [3] | difference in habituation to acoustic stimuli [4] | difference [5]
1 | C=CC[C@@H]1/C=C(\C)C[C@H](C)C[C@H](OC)[C@H]2O[C@@](O)(C(=O)C(=O)N3CCCC[C@H]3C(=O)O[C@H](/C(C)=C/[C@@H]3CC[C@@H](O)[C@H](OC)C3)[C@H](C)[C@@H](O)CC1=O)[C@H](C)C[C@@H]2OC | 27 | -6.28 | 5.28 | -10.2 | -13.7
2 | O=NN(CCCl)C(=O)NCCCl [Carmustine] | -3.21 | 2.25 | 1.68 | 0.0979 | 11.5
3 | CC(C)C[C@H](NC(=O)[C@H](CCc1ccccc1)NC(=O)CN1CCOCC1)C(=O)N[C@@H](Cc1ccccc1)C(=O)N[C@@H](CC(C)C)C(=O)[C@@]1(C)CO1 [Carfilzomib] | 5.53 | -0.402 | 4.53 | 2.38 | 4.24
4 | Clc1cccc(Cl)c1NC1=NCCN1 [Clonidine (hydrochloride)] | 9.22 | 3.55 | -11.7 | 0.121 | 6.82
5 | O=C(O)P(=O)(O)O [Foscarnet (sodium salt)] | -6.03 | 6.15 | 20.9 | -1.07 | 4.77
6 | Cc1[nH]cnc1CN1CCc2c(c3ccccc3n2C)C1=O [Alosetron (hydrochloride)] | -3.91 | 3.08 | 8.78 | 3.46 | 8.63
7 | Oc1c(Cl)cc(Cl)c(Cl)c1Cc1c(O)c(Cl)cc(Cl)c1Cl [Hexachlorophene] | 8.13 | -9.45 | -18.6 | -9.66 | -15.6
8 | CCCC(=O)O[C@]1(C(=O)COC(C)=O)CC[C@H]2[C@@H]3C[C@H](F)C4=CC(=O)C=C[C@]4(C)[C@@]3(F)[C@@H](O)C[C@@]21C [Difluprednate] | 3.2 | 2.35 | 6.57 | 4.62 | -1.11
9 | O=C(O)CCCc1ccccc1 [Sodium 4-Phenylbutyrate] | -1.36 | 2.31 | -3.38 | 1.43 | 5.24
10 | Cc1ccc(Cl)c(Nc2ccccc2C(=O)O)c1Cl [Meclofenamate (sodium salt)] | 11.1 | 12.4 | -18 | -13.1 | -19.7
11 | CC(=O)Nc1ccc(O)cc1 [Acetaminophen] | -1.23 | -0.558 | -0.87 | -5.65 | -2.34
12 | Nc1nc(N)c2nc(-c3ccccc3)c(N)nc2n1 [Triamterene] | -0.938 | 5.79 | 11.3 | -2.13 | 6.72
13 | C=CC[N+]1([C@H]2C[C@H]3[C@@H]4CC[C@H]5C[C@H](O)[C@@H](N6CCOCC6)C[C@]5(C)[C@H]4CC[C@]3(C)[C@H]2OC(C)=O)CCCC1 [Rocuronium (bromide)] | 14.3 | -3.01 | -1.74 | 4.51 | -2.53
14 | O=C1CCc2cc(OCCCCc3nnnn3C3CCCCC3)ccc2N1 [Cilostazol] | 12.6 | 2.9 | 11.7 | -4.79 | 0.57
15 | COc1cc(C(=O)NS(=O)(=O)c2ccccc2C)ccc1Cc1cn(C)c2ccc(NC(=O)OC3CCCC3)cc12 [Zafirlukast] | 3.02 | -0.95 | 17.6 | 4.84 | -0.091
16 | CCC1=C[C@@H]2CN(C1)Cc1c([nH]c3ccccc13)[C@@](C(=O)OC)(c1cc3c(cc1OC)N(C)[C@H]1[C@@](O)(C(=O)OC)[C@H](OC(C)=O)[C@]4(CC)C=CCN5CC[C@]31[C@@H]54)C2 [Vinorelbine (tartrate)] | 11.6 | -5.75 | 3.25 | -2.19 | -4.51
17 | C=CC(N)CCC(=O)O (stereo not given) [Vigabatrin] | -1.24 | 5.92 | 1.31 | 1.13 | -0.249
18 | Cc1ccsc1C(=CCCN1CCC[C@@H](C(=O)O)C1)c1sccc1C [Tiagabine (hydrochloride)] | 6.86 | 2.66 | 17.9 | 5.1 | -1.64
19 | N=C(N)NCCCC[C@@H]1NC(=O)CCSSC[C@@H](C(N)=O)NC(=O)[C@@H]2CCCN2C(=O)[C@H](Cc2c[nH]c3ccccc23)NC(=O)[C@H](CC(=O)O)NC(=O)CNC1=O [Eptifibatide] | 10.9 | 3.19 | 5.64 | -3.64 | 2.85
20 | CC(C)Nc1cccnc1N1CCN(C(=O)c2cc3cc(NS(C)(=O)=O)ccc3[nH]2)CC1 [Delavirdine (mesylate)] | -2.46 | -1.52 | -9.21 | 7.6 | -2.16
21 | CCCCCOc1ccc(-c2ccc(-c3ccc(C(=O)N[C@H]4C[C@@H](O)[C@@H](O)NC(=O)[C@@H]5[C@@H](O)[C@@H](C)CN5C(=O)[C@H]([C@@H](C)O)NC(=O)[C@H]([C@H](O)[C@@H](O)c5ccc(O)cc5)NC(=O)[C@@H]5C[C@@H](O)CN5C(=O)[C@H]([C@@H](C)O)NC4=O)cc3)cc2)cc1 [Anidulafungin] | 9.87 | -9.61 | -17.6 | -10.4 | -18.1
22 | CC(C)(C)NC(=O)[C@@H]1CN(Cc2cccnc2)CCN1C[C@@H](O)C[C@@H](Cc1ccccc1)C(=O)N[C@H]1c2ccccc2C[C@H]1O [Indinavir (sulfate)] | -11.9 | -2.27 | 1.38 | 11.2 | -0.405
23 | CCOc1ccc(Cc2cc([C@@H]3O[C@H](CO)[C@@H](O)[C@H](O)[C@H]3O)ccc2Cl)cc1 [Dapagliflozin] | -2.18 | 0.361 | -2.82 | -5.36 | 5.64
24 | Cn1nnc2c(C(N)=O)ncn2c1=O [Temozolomide] | -3.41 | 0.671 | -3.71 | 1.66 | 5.77
25 | O=C1NC(c2ccccc2)(c2ccccc2)C(=O)N1COP(=O)(O)O [Fosphenytoin (sodium salt)] | 1.33 | 6.03 | -3.5 | 3.61 | 0.0516
26 | CC1(C)O[C@@H]2[C@@H](CO[C@@]3(COS(N)(=O)=O)OC(C)(C)O[C@@H]23)O1 [Topiramate] | -2.77 | 10.8 | -1.72 | 1.75 | -0.45
27 | C[C@@H](O[C@H]1OCCN(Cc2n[nH]c(=O)[nH]2)[C@H]1c1ccc(F)cc1)c1cc(C(F)(F)F)cc(C(F)(F)F)c1 [Aprepitant] | 9.22 | -5.06 | 6.23 | -3.45 | 4.82
28 | CC(C)CN(C[C@@H](OP(=O)(O)O)[C@H](Cc1ccccc1)NC(=O)O[C@H]1CCOC1)S(=O)(=O)c1ccc(N)cc1 [Fosamprenavir (calcium salt)] | 0.179 | 4.76 | 22.4 | -2.19 | 5.16
29 | COCCCOc1cc(C[C@@H](C[C@H](N)[C@@H](O)C[C@H](C(=O)NCC(C)(C)C(N)=O)C(C)C)C(C)C)ccc1OC [Aliskiren (hemifumarate)] | 16.6 | -3.2 | 10.2 | 0.61 | 3.27
30 | CC1=C(/C=C/C(C)=C/C=C/C(C)=C/C(=O)O)C(C)(C)CCC1 [all-trans Retinoic Acid] | 7.11 | -8.47 | -4.15 | -13.5 | 6.48

From the supplement of paper PMC10515830
